Experimental data as given in PubChem BioAssay (EPA / NIEHS).
Activity calls are given as the source filed them. Rule for the calls: active = hit-call score of the fitted dose curve at least 0.9, where 1 is the maximum; inactive = score below 0.9.

These molecules were tested against Paired box protein Pax-6 (Homo sapiens) (UniProt P26367) (assay: ATG_Pax6_CIS: Attagene CIS-FACTORIAL HepG2 Assay for human Paired Box 6 (PAX6) (AID 2282956)). Settings: HepG2 CIS-FACTORIAL PAX6 reporter transcription, RNA readout; actives raise or lower the signal.
Chain of Paired box protein Pax-6 (Homo sapiens) (P26367 whole entry, looked up): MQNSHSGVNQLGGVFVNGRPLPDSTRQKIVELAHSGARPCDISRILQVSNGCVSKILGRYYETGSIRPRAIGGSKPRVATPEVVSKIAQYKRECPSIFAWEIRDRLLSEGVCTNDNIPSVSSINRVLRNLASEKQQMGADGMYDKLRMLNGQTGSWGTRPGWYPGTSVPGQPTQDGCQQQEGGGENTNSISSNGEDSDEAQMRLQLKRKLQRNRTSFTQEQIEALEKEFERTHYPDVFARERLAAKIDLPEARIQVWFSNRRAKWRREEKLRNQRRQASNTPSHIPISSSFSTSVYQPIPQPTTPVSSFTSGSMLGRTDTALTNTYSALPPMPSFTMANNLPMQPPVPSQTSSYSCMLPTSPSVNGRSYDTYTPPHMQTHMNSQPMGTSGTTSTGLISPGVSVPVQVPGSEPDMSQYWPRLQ
Protocol: ATG_CIS is a cell-based, multiplexed-readout assay that uses HepG2, a human liver cell line, with measurements taken at 24 hours after chemical dosing in a 24-well plate.ATG_Pax6_CIS is one of 52 assay component(s) measured or calculated from the ATG_CIS assay. It is designed to make measurements of mRNA induction, a form of inducible reporter, as detected with fluorescence intensity signals by Reverse transcription polymerase chain reaction (RT-PCR) and Capillary electrophoresis technology.Data from the assay component ATG_Pax6_CIS was analyzed into 1 assay endpoint. This assay endpoint, ATG_Pax6_CIS, was analyzed with bidirectional fitting relative to DMSO as the negative control and baseline of activity. Using a type of inducible reporter, measures of mRNA for gain or loss-of-signal activity can be used to understand the reporter gene at the transcription factor-level as they relate to the gene PAX6. Furthermore, this assay endpoint can be referred to as a primary readout, because this assay has produced multiple assay endpoints where this one serves a reporter gene function. To generalize the intended target to other relatable targets, this assay endpoint is annotated to the dna binding intended target family, where the subfamily is paired box protein.
Human liver HepG2 cells are transiently transfected with multiple reporter transcription units (MRTUs) in 6-well plates using FuGene 6 reagent (Roche; 3 ml FuGene/1 mg DNA). The MRTU constructs are regulated by a cis-regulating element (promoter). […] A major difference between the CIS and TRANS system is that in CIS activities of endogenous TFs are measured, whereas the TRANS assay evaluates changes in activities of exogenous, chimeric NR-Gal4 proteins. […] At the end of 24 hour incubation, total RNA was isolated using TriZol reagent (Invitrogen). The isolated RNA is then reverse-transcribed using oligo(dT) primer and Mo-MLV reverse transcriptase (Invitrogen) with DNAse I (Ambion) treatment for 30 min. The one-tenth of the produced cDNA was amplified by PCR using Taq DNA polymerase (Invitrogen) and two reporter sequence-specific primers. The PCR products were fluorescently labeled by primer extension with 6-arboxyfluorescein (6-FAM) 5'-labeled reporter sequence-specific primer (2 min at 95 C, 20 s at 68 C and 10 min at 72 C) and these products were digested with 5U of HpaI (New England Biolabs) for 2h at 37 C. The fragments were purified using Qiaquick PCR columns (Qiagen), analyzed on an ABI 3130xL genetic analyzer (Applied Biosystems) with peak positions identified by using a set of X-rhodamine (ROX)-labeled MapMarker1000 molecular weight standards (BioVentures). The raw capillary electrophoresis data was processed using Attagraph software (Attagene).

Row | SMILES | outcome
1 | O=C(O)/C=C\C(=O)O | inactive
2 | CCCOCCC | inactive
3 | OCCc1ccccn1 | inactive
4 | CC(=O)CCc1ccccc1 | inactive
5 | CCCCCC[C@@H](O)C/C=C\CCCCCCCC(=O)O | inactive
6 | Cc1cc2nc3c(=O)[nH]c(=O)nc-3n(C[C@H](O)[C@H](O)[C@H](O)CO)c2cc1C | inactive
7 | CC(O)(P(=O)(O)O)P(=O)(O)O | inactive
8 | CCC(C)(CCC(C)C)C(=O)O (stereo not given) | inactive
9 | CCCCC(CC)COC(=O)CS (stereo not given) | inactive
10 | Clc1ccc(Sc2cc(Cl)c(Cl)cc2Cl)cc1 | inactive
11 | CC(C)CC(=O)O | inactive
12 | CN(C)CCC(c1ccc(Cl)cc1)c1ccccn1 (stereo not given) | inactive
13 | CCO[Si](OCC)(OCC)c1ccccc1 | inactive
14 | COc1ccccc1OCC(O)CO (stereo not given) | inactive
15 | CCCCn1cc[n+](C)c1 | inactive
16 | CCCC[N+]1(C)CCCC1 | inactive
17 | COc1ccc2ccccc2c1 | inactive
18 | CCCCOC(=O)COc1ccc(Cl)cc1Cl | inactive
19 | O=C(Oc1ccccc1)c1ccccc1 | inactive
20 | C=CCOC(=O)C(=C)C | inactive

Row | SMILES | outcome
21 | CC1=NN(c2cc(Cl)c(S(=O)(=O)O)cc2Cl)C(=O)C1N=Nc1ccc(S(=O)(=O)O)cc1 (stereo not given) | inactive
22 | O=[N+]([O-])c1ccccc1C(F)(F)F | inactive
23 | COc1cccc(OC)c1C(=O)O | inactive
24 | CCCCCCCC#N | inactive
25 | F[B-](F)(F)F | inactive
26 | [O-][n+]1ccc(Cl)cc1 | inactive
27 | Sc1nc2ccccc2s1 | inactive
28 | O=C(O)c1cc(Cl)cc(Cl)c1O | inactive
29 | C=CC(C)(CCC=C(C)C)OC(=O)c1ccccc1 (stereo not given) | inactive
30 | CCCC(=O)OC | inactive
31 | CCCCCC1CCCC(=O)O1 (stereo not given) | inactive
32 | CC/C=C/CCO | inactive
33 | CC(C)CC(=O)CC(C)C | inactive
34 | CO[Si](CCCNCCN)(OC)OC | inactive
35 | CCCCCCCCCCCCCC | inactive
36 | OCCN(CCO)c1cccc(Cl)c1 | inactive
37 | O=C(O)c1nc(Cl)c(Cl)c(Cl)c1Cl | inactive
38 | O=C1NC(=O)C2CC=CCC12 (stereo not given) | inactive
39 | C=C(C)C(=O)OCCCCCC | inactive
40 | CC(C)(C)NC(=O)[C@@H]1CN(Cc2cccnc2)CCN1C[C@@H](O)C[C@@H](Cc1ccccc1)C(=O)N[C@H]1c2ccccc2C[C@H]1O | inactive
